Results: PubChem BioAssay (EPA / NIEHS)
Several values for one entry are separate records, joined by “and”; a condition that tells them apart may be missing. Equal entries are not always repeated. Some compounds were tested as several samples or in several runs, with calls that do not always agree. Activity calls are given as the source filed them. How the source made its calls: active means hit-call score of the fitted dose curve at least 0.9, where 1 is the maximum; inactive means score below 0.9.

Assay: ATG_RORE_CIS: Attagene CIS-FACTORIAL HepG2 Assay for human RAR-related Orphan Receptor Element (RORE) (AID 2282959)
Conditions: HepG2 Attagene cis-factorial RORE reporter, mRNA; actives raise or lower the signal
Method: ATG_CIS is a cell-based, multiplexed-readout assay that uses HepG2, a human liver cell line, with measurements taken at 24 hours after chemical dosing in a 24-well plate.ATG_RORE_CIS is one of 52 assay component(s) measured or calculated from the ATG_CIS assay. It is designed to make measurements of mRNA induction, a form of inducible reporter, as detected with fluorescence intensity signals by Reverse transcription polymerase chain reaction (RT-PCR) and Capillary electrophoresis technology.Data from the assay component ATG_RORE_CIS was analyzed into 1 assay endpoint. This assay endpoint, ATG_RORE_CIS, was analyzed with bidirectional fitting relative to DMSO as the negative control and baseline of activity. Using a type of inducible reporter, measures of mRNA for gain or loss-of-signal activity can be used to understand the reporter gene at the transcription factor-level as they relate to the gene RORA and RORB and RORC. Furthermore, this assay endpoint can be referred to as a primary readout, because this assay has produced multiple assay endpoints where this one serves a reporter gene function. To generalize the intended target to other relatable targets, this assay endpoint is annotated to the nuclear receptor intended target family, where the subfamily is orphan.
Human liver HepG2 cells are transiently transfected with multiple reporter transcription units (MRTUs) in 6-well plates using FuGene 6 reagent (Roche; 3 ml FuGene/1 mg DNA). The MRTU constructs are regulated by a cis-regulating element (promoter). […] A major difference between the CIS and TRANS system is that in CIS activities of endogenous TFs are measured, whereas the TRANS assay evaluates changes in activities of exogenous, chimeric NR-Gal4 proteins. […] At the end of 24 hour incubation, total RNA was isolated using TriZol reagent (Invitrogen). The isolated RNA is then reverse-transcribed using oligo(dT) primer and Mo-MLV reverse transcriptase (Invitrogen) with DNAse I (Ambion) treatment for 30 min. The one-tenth of the produced cDNA was amplified by PCR using Taq DNA polymerase (Invitrogen) and two reporter sequence-specific primers. The PCR products were fluorescently labeled by primer extension with 6-arboxyfluorescein (6-FAM) 5'-labeled reporter sequence-specific primer (2 min at 95 C, 20 s at 68 C and 10 min at 72 C) and these products were digested with 5U of HpaI (New England Biolabs) for 2h at 37 C. The fragments were purified using Qiaquick PCR columns (Qiagen), analyzed on an ABI 3130xL genetic analyzer (Applied Biosystems) with peak positions identified by using a set of X-rhodamine (ROX)-labeled MapMarker1000 molecular weight standards (BioVentures). The raw capillary electrophoresis data was processed using Attagraph software (Attagene).

Row | Structure (SMILES) | outcome | AC50
1 | O=S(=O)(O)C(F)(F)C(F)(F)C(F)(F)C(F)(F)C(F)(F)C(F)(F)C(F)(F)C(F)(F)F | inactive | 133 µM (active)
2 | Oc1cc(Cl)ccc1Oc1ccc(Cl)cc1Cl | inactive | 12.7 µM (active) and 15.1 µM (active) and 15.8 µM (active)
3 | COP(=S)(OC)Oc1ccc(SC)c(C)c1 |  | 53.7 µM (active)
4 | CNC(=O)CSP(=S)(OC)OC | inactive | 
5 | CC(C)(C)C(O)C(Oc1ccc(Cl)cc1)n1cncn1 (stereo not given) | inactive | 
6 | CCN(CC)C(=O)SCc1ccc(Cl)cc1 |  | 19 µM (active)
7 | OCCOc1ccccc1 | inactive | 
8 | CC(C)(C)C(O)/C(=C\c1ccc(Cl)cc1Cl)n1cncn1 (stereo not given) | inactive | 
9 | CC(C)N(C(=O)COc1nnc(C(F)(F)F)s1)c1ccc(F)cc1 | inactive | 
10 | Clc1ccccc1-c1nnc(-c2ccccc2Cl)nn1 | inactive | 
11 | N#Cc1c(Cl)c(Cl)c(Cl)c(C#N)c1Cl | inactive | 
12 | COc1cc(OC)nc(NC(=O)NS(=O)(=O)c2cc(NC=O)ccc2C(=O)N(C)C)n1 | inactive | 
13 | C[C@H]1[C@H](c2ccc(Cl)cc2)SC(=O)N1C(=O)NC1CCCCC1 |  | 17.5 µM (active)
14 | CCS(=O)(=O)c1cccnc1S(=O)(=O)NC(=O)Nc1nc(OC)cc(OC)n1 | inactive | 
15 | CCC(C)(NC(=O)c1cc(Cl)c(C)c(Cl)c1)C(=O)CCl (stereo not given) | inactive | 
16 | O=C(Nc1ccccc1)Nc1cnns1 | inactive | 
17 | CCOCN(C(=O)CCl)c1c(C)cccc1CC | inactive | 
18 | CC1(C)C(C=C(Cl)Cl)C1C(=O)OC(C#N)c1ccc(F)c(Oc2ccccc2)c1 (stereo not given) | inactive | 
19 | Cc1[nH]c(=O)n(C(C)(C)C)c(=O)c1Cl | inactive | 

Row | Structure (SMILES) | outcome | AC50
20 | O=S1OCC2C(CO1)C1(Cl)C(Cl)=C(Cl)C2(Cl)C1(Cl)Cl (stereo not given) | inactive | 
21 | CCOc1nc(NC)nc(NC(=O)NS(=O)(=O)c2ccccc2C(=O)OC)n1 | inactive | 
22 | CNC(=O)Oc1ccccc1OC(C)C | inactive | 
23 | CC(C)OC(=O)Nc1cccc(Cl)c1 | inactive | 
24 | CCOC1Oc2ccc(OS(C)(=O)=O)cc2C1(C)C (stereo not given) | inactive | 
25 | COP(=O)(OC)OC=C(Cl)Cl | inactive | 
26 | O=[N+]([O-])c1c(Cl)c(Cl)c(Cl)c(Cl)c1Cl |  | 10.7 µM (active)
27 | CNC(=O)Oc1cccc(N=CN(C)C)c1 |  | 90.4 µM (active)
28 | O=C(NC(=O)c1c(F)cccc1F)Nc1ccc(OC(F)(F)C(F)OC(F)(F)F)c(Cl)c1 (stereo not given) | inactive | 
29 | O=C1c2ccccc2C(=O)N1SC(Cl)(Cl)Cl | inactive | 
30 | CN1CSC(=S)N(C)C1 | inactive | 
31 | CCCN(CCC)c1c([N+](=O)[O-])cc(C(F)(F)F)cc1[N+](=O)[O-] | inactive | 
32 | COc1nn(CSP(=S)(OC)OC)c(=O)s1 | inactive | 
33 | CCc1ccc(C(=O)NN(C(=O)c2cc(C)cc(C)c2)C(C)(C)C)cc1 | inactive | 
34 | COP(=S)(OC)Oc1ccc([N+](=O)[O-])cc1 | inactive | 
35 | CCC(C)(C)C(=O)OC1=C(c2ccc(Cl)cc2Cl)C(=O)OC12CCCCC2 | inactive | 
36 | O=[N+]([O-])/N=C1\NCCN1Cc1ccc(Cl)nc1 | inactive | 
37 | CCCN(CCOc1c(Cl)cc(Cl)cc1Cl)C(=O)n1ccnc1 | inactive | 
38 | O=C(O)CCCOc1ccc(Cl)cc1Cl | inactive | 
